FLuc inh – Firefly luciferase inhibition profiling of diverse chemical library using quantitative high-throughput screening. Luciferin 4-monooxygenase (Photinus pyralis), P08659. purified P. pyralis luciferase, luminescence, biochemical. Potency, µM (top dose mostly 115 µM), most hits filed as inhibitors. actives 2.5% (n = 76,000). AID 1347043, 2019; further: nearly all actives have a fitted effect of over 65% in size
Target sequence (P08659 whole entry, looked up): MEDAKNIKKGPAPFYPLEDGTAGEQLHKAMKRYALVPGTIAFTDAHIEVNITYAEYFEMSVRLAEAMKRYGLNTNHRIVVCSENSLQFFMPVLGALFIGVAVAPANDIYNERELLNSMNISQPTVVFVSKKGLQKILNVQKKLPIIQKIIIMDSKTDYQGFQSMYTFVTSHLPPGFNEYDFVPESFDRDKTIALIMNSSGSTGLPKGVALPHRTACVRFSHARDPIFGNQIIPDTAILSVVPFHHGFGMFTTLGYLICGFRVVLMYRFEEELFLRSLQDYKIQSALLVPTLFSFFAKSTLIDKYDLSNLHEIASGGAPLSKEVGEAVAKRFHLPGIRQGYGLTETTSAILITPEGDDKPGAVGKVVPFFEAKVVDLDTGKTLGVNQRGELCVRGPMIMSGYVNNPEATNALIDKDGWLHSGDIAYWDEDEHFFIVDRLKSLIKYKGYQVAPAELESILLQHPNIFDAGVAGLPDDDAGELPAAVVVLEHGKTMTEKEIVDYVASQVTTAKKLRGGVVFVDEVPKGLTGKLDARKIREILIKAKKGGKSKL
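FLuc 10nM, D-luciferin 10uM, ATP 10uM, Mg acetate 10mM, Tris acetate pH 7.5, Tween/BSA; cpd qHTS; enzyme added last; CCD luminescence.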
IP6K1 inh – Primary qHTS assay for small molecule inhibitors of Inositol hexaphosphate kinase 1 (IP6K1). Inositol hexakisphosphate kinase 1 (Homo sapiens), Q92551. IP6K1 kinase, ADP-Glo luminescence, 2 h; stronger effect = lower value. activity change, % (series mostly up to about 58 µM). actives 0.81% (n = 140,000). AID 1645851, 2021; in the data active means activity change below about -25%
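ADP-Glo luminescence measures ADP made by human IP6K1 during a 2 h RT reaction with ATP/IP6 (mix at 1.3 mM/130 uM); top library doses 57.5 and 19.1 uM final.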
HEK cytotox – Cytotoxic Profiling in HEK 293 Cell Line of Diverse Libraries Using Quantitative High-Throughput Screening; actives 6.6% (n = 94,000); AID 1345083, 2018; Potency, µM (highest dose often 115 µM), actives largely listed as inhibitors; HEK 293 viability, ATP luminescence (CellTiter-Glo), 48-72 h; further: nearly all actives have a fitted effect of over 60% in size
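Pintool-delivered compounds were incubated with HEK 293 cells (250 cells/well) at 37 degree Celsius for 48 or 72 hr. ATP-dependent luminescence (CellTiter-Glo) then reported remaining viable cells.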
HEK293 viab – GF-AFC viability counterscreen for inhibitors of alpha-synuclein gene (SNCA) expression; HEK-293-SNCA-luc viability, GF-AFC fluorescence, 24 h; Potency, µM (top dose mostly 57.1 µM), most hits filed as cytotoxic; actives 0.12% (n = 150,000); AID 1671193, 2021; further: nearly all actives have a fitted effect of over 30% in size
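Cytotoxicity counterscreen: after 24 h compound treatment of genome-edited SNCA-luciferase HEK-293 cells, live-cell protease substrate GF-AFC read by fluorescence after 30 min; activity scaled between DMSO (0%) and medium-only (-100%), curves Hill-fitted.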
NIH3T3 tox – Cytotoxic Profiling in NIH 3T3 Cell Line of Diverse Libraries Using Quantitative High-Throughput Screening; NIH 3T3 viability, CellTiter-Glo ATP luminescence, 48-72 h; Potency, µM (titrated, usually from 96.7 µM), most hits filed as inhibitors; actives 4.3% (n = 94,000); AID 1345082, 2018; further: nearly all actives have a fitted effect of over 55% in size
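Cells were seeded at 400 per well, treated with pin-transferred compound, and kept 48 or 72 hr at 37 °C before CellTiter-Glo addition and luminescence imaging of cellular ATP.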
SNCA expr inhib – Primary qHTS assay for inhibitors of alpha-synuclein gene (SNCA) expression; HEK-293 SNCA-luciferase knock-in, luminescence, 24 h; Potency, µM (series often up to 57.2 µM), usual class: inhibitors; actives 0.17% (n = 140,000); further: nearly all actives have a fitted effect of over 45% in size
Each line names hits and unclear results; the compound was inactive in the other large screens; ! = a repeat was not active. This is a sample that favours compounds with a hit; in the whole collection about 7.3% have one here. Unless noted, the call rests on the fitted dose curve; in most records, active means well fitted curve in the direction sought with a large enough effect; inconclusive means small, poorly fitted or top-dose-only effect, or another doubt; inactive means no such curve, though single readings can be large; an effect the other way counts as inactive or inconclusive.

CC(C)CNC(=O)c1cc(C2CC2)nc2c1c(C1CCCN1)nn2-c1ccccc1 (configuration not stated)	HEK cytotox 22.4µM, NIH3T3 tox 17.8µM, SNCA expr inhib inconclusive (no result: FLuc inh)
Cc1ccc(-c2noc([C@@H]3C[C@H](NS(=O)(=O)c4ccc5ccccc5c4)CN3C)n2)cc1	FLuc inh 20µM, HEK cytotox inconclusive, NIH3T3 tox inconclusive
Cc1nn(-c2ccccc2)c2c1C(C(C)C)N(C1CCCN(C(=O)c3ccc(F)cc3)C1)C2=O (configuration not stated)	HEK cytotox 28µM, NIH3T3 tox inconclusive (no result: FLuc inh, HEK293 viab, SNCA expr inhib)
CS(=O)(=O)N1C[C@H]2CCN(C(=O)c3cc(Cl)ccc3F)C[C@H]21	none
CCc1noc(-c2nc(-c3ccc(OC)c(F)c3)no2)n1	FLuc inh inconclusive
Cc1nc(CN2C[C@H](C(=O)Nc3cccc(Cl)c3)C[C@@H]2c2ccc(F)cc2)cs1	HEK cytotox 50µM, HEK293 viab inconclusive, NIH3T3 tox 50µM, SNCA expr inhib inconclusive
O=C(c1cccc(Cl)c1)N1CCN(c2cc(-c3ccc(Cl)cc3)[nH]n2)CC1	HEK cytotox 45µM, NIH3T3 tox 35µM
COc1ncccc1-c1nc2cc(C(=O)Nc3cccc(Cl)c3)ccc2o1	HEK cytotox 13µM (no result: FLuc inh)
COc1ccc(C(=O)N[C@@H]2CN(Cc3ccccc3)C[C@H]2CN(C)C)cc1F	HEK cytotox 6.3µM, NIH3T3 tox 20µM, SNCA expr inhib inconclusive (no result: FLuc inh)
O=C(Nc1cccc(C(F)(F)F)c1)c1cc(-c2ccc[nH]2)n[nH]1	FLuc inh inconclusive
COCc1ccc2c(c1)c(OC(C)(C)C(=O)N1CCN(CCO)CC1)nn2Cc1cccnc1	NIH3T3 tox 35µM
COc1ccc(-c2cc(C(=O)NCc3cccc(OC)c3)c3cnn(C)c3n2)cc1	HEK cytotox inconclusive, NIH3T3 tox inconclusive (no result: FLuc inh)
Cn1c(CCC(=O)N2CCOCC2)nc2cc(S(=O)(=O)N3CCCC3)ccc21	none
COc1ccc(NC(=O)[C@@H]2C[C@H](c3ccc(F)cc3)N(Cc3csc(C)n3)C2)cc1OC	HEK cytotox inconclusive, NIH3T3 tox inconclusive
COc1ccc(-c2cc(C(=O)NC3CCNCC3)c3c(C)nn(-c4ccccc4)c3n2)cc1	HEK cytotox 25µM, HEK293 viab inconclusive, NIH3T3 tox 7.1µM, SNCA expr inhib inconclusive (no result: FLuc inh)
Cc1ccc(-c2noc([C@@H]3C[C@H](NS(=O)(=O)c4ccccc4)CN3C)n2)cc1	FLuc inh inconclusive, HEK cytotox inconclusive, NIH3T3 tox inconclusive
COc1ccc(CN2CCCn3nc(C)c(-c4ccnn4C(C)C)c32)cc1O	NIH3T3 tox inconclusive
COc1cccc(NC(=O)[C@@H]2C[C@@H](c3ccc(F)cc3)N(CCOc3ccccc3)C2)c1	HEK cytotox 40µM, HEK293 viab inconclusive, NIH3T3 tox inconclusive, SNCA expr inhib inconclusive
O=c1cc2c(nn1Cc1ccc(OC(F)(F)F)cc1)CCCCC2	HEK cytotox 45µM, NIH3T3 tox inconclusive
O=C(c1ccc(F)cc1)N1CCC2(C1)C(=O)N(CCc1ccccc1)c1ccccc12 (configuration not stated)	HEK cytotox 40µM!, NIH3T3 tox inconclusive, SNCA expr inhib inconclusive
COc1ccc(CNC(=O)C2CCCN2c2nccc(Nc3ccc(C)cc3)n2)cc1 (configuration not stated)	HEK cytotox inconclusive, NIH3T3 tox inconclusive (no result: FLuc inh)
CCc1ccccc1NC(=O)CCc1c(C)nn(-c2ccc(N3CCOCC3)nn2)c1C	SNCA expr inhib inconclusive (no result: FLuc inh, HEK cytotox, NIH3T3 tox)
CCOc1ccccc1NC(=O)C1CCN(C(=O)c2ncn3c2COC(c2ccc(F)cc2)C3)CC1 (configuration not stated)	FLuc inh inconclusive
O=C1c2cnc(-c3ccsc3)nc2OCCN1CC1CC1	FLuc inh inconclusive, HEK cytotox inconclusive
CCN1C(=O)C2CC3(CCN(C(=O)c4cc(C)n(CCOC)c4C)CC3)CN2C1=O (configuration not stated)	none (no result: FLuc inh)
Cc1ccc(CNC(=O)N2CCCC(Cc3noc(-c4ccccc4)n3)C2)cc1 (configuration not stated)	HEK cytotox 28µM, NIH3T3 tox 25µM, SNCA expr inhib inconclusive
Cn1ncc2c(C(=O)NCC(=O)c3ccccc3)cc(-c3ccc(F)cc3)nc21	HEK cytotox inconclusive, NIH3T3 tox inconclusive (no result: FLuc inh, HEK293 viab, SNCA expr inhib)
COc1ccc(N2CC(C(=O)NCc3ccc(F)cc3)NC2=O)cc1 (configuration not stated)	none
CNc1cc(C2CC(NC(=O)COc3ccc(Cl)cc3C)C2)nc(N)n1 (configuration not stated)	HEK cytotox 18µM, NIH3T3 tox 40µM
O=C(Cc1cccc(Cl)c1)N1CCC2(C1)C(=O)N(CCc1ccccc1)c1ccccc12 (configuration not stated)	HEK cytotox 32µM, NIH3T3 tox 45µM!
Cc1ccc(-c2noc([C@@H]3C[C@H](NS(=O)(=O)Cc4ccccc4)CN3C)n2)cc1	HEK cytotox 100µM, NIH3T3 tox 79µM
CSc1cccc(NC(=O)Nc2cccc(-c3ccc(N4CCCC4)nn3)c2)c1	FLuc inh 1.8µM, HEK cytotox inconclusive, NIH3T3 tox inconclusive

Source: PubChem
